Activity calls are given as the source filed them. Unless noted, how the calls were made is not given here.
Columns and labels:
[1] = system: Wnt5a (protein binding on small-molecule microarray); experiment: small molecules binding Wnt5a protein – biophysical, small-molecule microarray, 635/667 nm fluorescence, primary screen (AID 1142); details: 635 nm fluorescence, higher = more signal;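 further: fluorescence read at 667 nm with signal to noise per printed feature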
[2] = ATP-based viability of Huh7 replicon cells – cell-based, CellTiter-Glo luminescence, basal, 48 h, cytotoxicity control for HCV replication inhibitor project, primary screen (AID 1143); details: higher = more signal, called active from +8 up or from −8 down;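 further: Huh7 hepatoma cells carrying a hepatitis C replication reporter with no stimulus; test concentration not given here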
[3] = Pseudomonas biofilm growth suppression – PAO1 strain, BacTiter-Glo luminescence, LB-PBS, primary screen (AID 1144); details: P. aeruginosa PAO1 biofilm, 12 h, higher = more signal
[4] = basal CRE-LacZ reporter activity in PC12 – cell-based, unstimulated, primary screen (AID 1145); details: no forskolin, luminescence, 4.5 h, higher = more signal, called active from +8 up or from −8 down
[5] = forskolin-driven CRE-LacZ activity in PC12 – cell-based, CRE-LacZ reporter, forskolin-stimulated, primary screen (AID 1146); details: luminescence, 4.5 h, higher = more signal, called active from +8 up or from −8 down;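 further: PC12 cells with 6xCRE LacZ reporter stimulated by forskolin 10 µM; beta-galactosidase reporter signal reflecting CREB driven transcription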
[6] = biological target: Streptavidin (Streptomyces avidinii) (UniProt P22629); experiment: compounds binding control protein streptavidin – biophysical, small-molecule microarray, 635/667 nm fluorescence, artefact control for SMM compound annotation, primary screen (AID 1147); details: higher = more signal;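 further: signal reflects streptavidin binding to arrayed compounds as a control protein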
[7] = probe aInhba binding on compound microarray – biochemical, small-molecule microarray, 635/667 nm fluorescence, primary screen (AID 1148); details: higher = more signal;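 further: score merges 667nm spot fluorescence with signal-to-noise for antibody binding to printed compounds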
[8] = biological target: Torsin-1A (Homo sapiens) (UniProt O14656); experiment: TOR1A wild-type binding on microarray – cell lysate, small-molecule microarray, lysate, 635/667 nm, primary screen (AID 1149); details: COS7 hTOR1A-WT lysate, 635 nm fluorescence, higher = more signal
[9] = biological target: Torsin-1A (Homo sapiens) (UniProt O14656); experiment: torsin A mutant lysate binding on microarrays – cell lysate, small-molecule microarray, COS7 lysate, 635/667 nm fluorescence, primary screen (AID 1150); details: COS7 hTOR1A mutant lysate, 635 nm fluorescence, higher = more signal;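 further: score pools 667 nm emission and signal to noise measuring lysate protein binding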
[10] = system: Sonic hedgehog protein (Shh); experiment: Sonic hedgehog microarray binding compounds – biochemical, small-molecule microarray, 635/667 nm fluorescence, primary screen (AID 1151); details: 635 nm fluorescence, higher = more signal;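 further: Shh protein binding to compounds spotted on small-molecule microarray slides; score combines spot fluorescence intensity with signal-to-noise across triplicate slides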
[11] = optical density shifts of acrAB sulA E. coli – strain DRC41, OD650, 48 h, E. coli filamentation inducer project, primary screen (AID 1152); details: higher = more signal, called active from +8 up or from −8 down;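 further: E. coli MC1000 strain DRC41 lacking acrAB efflux pump and sulA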
[12] = probe aLefty1 binding on compound microarray – biochemical, small-molecule microarray, 635/667 nm fluorescence, primary screen (AID 1153); details: higher = more signal;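 further: score merges spot fluorescence with signal-to-noise ratio from the scanned slide images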
[13] = plasmodial surface anion channel blockers, osmotic lysis – cell-based, P. falciparum Indochina, OD700, 1 h, primary screen (AID 1154); details: P. falciparum Indochina infected RBC osmotic lysis, higher = more signal, called active from +8 up or from −8 down
[14] = plasmodial surface anion channel blockers, osmotic lysis – cell-based, P. falciparum Indochina, OD700, 2 h, primary screen (AID 1155);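 further: lysis reports solute entry through the parasite surface anion channel PSAC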; details: P. falciparum Indochina infected erythrocytes, higher = more signal, called active from +8 up or from −8 down
[15] = changes in parasitized red cell lysis, either direction – P. falciparum Indochina, OD700, 3 h, PSAC antagonist project, primary screen (AID 1156); details: P. falciparum-infected erythrocytes, osmotic lysis, higher = more signal, called active from +8 up or from −8 down
[16] = plasmodial surface anion channel blockers, osmotic lysis – cell-based, P. falciparum Indochina, OD700, 18 h, primary screen (AID 1157); details: P. falciparum Indochina infected erythrocytes, osmotic lysis OD700, 18 h; higher = more signal, called active from +8 up or from −8 down
[17] = S6 kinase pathway phospho-S6 level changes – cell-based, A549, cytoblot, luminescence, serum-stimulated, primary screen (AID 1158); details: 5 h, higher = more signal;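 further: serum-stimulated A549 lung adenocarcinoma cells; signal is phosphorylated S6 detected by cytoblot immunostaining with HRP secondary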
[18] = biological target: NADPH oxidase 2 (Homo sapiens) (UniProt P04839); experiment: compounds shifting NOX2 Amplex Red fluorescence – cell-based, HEK293-NOX2, PMA-stimulated, NOX inhibitor project, primary screen (AID 1159); details: 45 min, higher = more signal, called active from +8 up or from −8 down; further: test concentration not given here
[19] = biological target: NADPH oxidase 4 (Homo sapiens) (UniProt Q9NPH5); experiment: compounds shifting NOX4 Amplex Red fluorescence – cell-based, HEK293-NOX4, tetracycline-induced, NOX inhibitor project, primary screen (AID 1160); details: HEK293-NOX4, Amplex Red H2O2 fluorescence, 45 min; higher = more signal, called active from +8 up or from −8 down
[20] = biological target: NADPH oxidase 5 (Homo sapiens) (UniProt Q96PH1); experiment: compounds shifting NOX5 Amplex Red fluorescence – cell-based, HEK293-NOX5, NOX inhibitor project, primary screen (AID 1161); details: HEK293-NOX5, ionomycin, 45 min, higher = more signal
NADPH oxidase 5 (Homo sapiens), sequence (Q96PH1 whole entry, looked up): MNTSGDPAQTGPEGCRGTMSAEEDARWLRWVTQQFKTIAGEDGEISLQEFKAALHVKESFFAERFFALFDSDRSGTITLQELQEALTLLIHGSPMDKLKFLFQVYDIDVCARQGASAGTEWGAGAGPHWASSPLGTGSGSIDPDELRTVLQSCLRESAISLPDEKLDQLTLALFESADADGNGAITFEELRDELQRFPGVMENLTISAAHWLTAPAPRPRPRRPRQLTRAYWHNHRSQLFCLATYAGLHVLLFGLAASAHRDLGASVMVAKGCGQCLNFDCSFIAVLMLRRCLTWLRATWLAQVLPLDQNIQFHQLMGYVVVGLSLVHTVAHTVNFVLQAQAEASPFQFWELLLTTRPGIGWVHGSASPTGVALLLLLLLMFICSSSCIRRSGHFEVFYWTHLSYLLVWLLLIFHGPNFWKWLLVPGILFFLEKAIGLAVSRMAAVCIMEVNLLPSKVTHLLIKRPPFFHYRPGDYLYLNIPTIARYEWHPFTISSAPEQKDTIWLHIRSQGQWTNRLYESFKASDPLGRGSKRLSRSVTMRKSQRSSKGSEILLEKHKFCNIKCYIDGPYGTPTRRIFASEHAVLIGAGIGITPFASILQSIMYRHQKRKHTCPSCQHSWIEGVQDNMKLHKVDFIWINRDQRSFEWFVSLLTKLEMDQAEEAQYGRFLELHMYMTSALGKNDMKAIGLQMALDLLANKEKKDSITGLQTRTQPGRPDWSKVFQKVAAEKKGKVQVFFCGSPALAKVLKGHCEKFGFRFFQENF

Torsin-1A (Homo sapiens), sequence (O14656 whole entry, looked up): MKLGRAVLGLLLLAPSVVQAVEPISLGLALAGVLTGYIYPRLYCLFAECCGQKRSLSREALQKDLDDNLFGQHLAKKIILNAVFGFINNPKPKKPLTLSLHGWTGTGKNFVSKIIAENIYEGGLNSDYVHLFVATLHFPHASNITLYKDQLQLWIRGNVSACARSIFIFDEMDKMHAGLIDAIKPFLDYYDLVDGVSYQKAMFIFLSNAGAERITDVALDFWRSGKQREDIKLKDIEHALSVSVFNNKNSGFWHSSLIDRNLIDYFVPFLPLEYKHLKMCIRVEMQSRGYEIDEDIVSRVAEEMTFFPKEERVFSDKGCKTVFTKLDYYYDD
NADPH oxidase 4 (Homo sapiens), sequence (Q9NPH5 whole entry, looked up): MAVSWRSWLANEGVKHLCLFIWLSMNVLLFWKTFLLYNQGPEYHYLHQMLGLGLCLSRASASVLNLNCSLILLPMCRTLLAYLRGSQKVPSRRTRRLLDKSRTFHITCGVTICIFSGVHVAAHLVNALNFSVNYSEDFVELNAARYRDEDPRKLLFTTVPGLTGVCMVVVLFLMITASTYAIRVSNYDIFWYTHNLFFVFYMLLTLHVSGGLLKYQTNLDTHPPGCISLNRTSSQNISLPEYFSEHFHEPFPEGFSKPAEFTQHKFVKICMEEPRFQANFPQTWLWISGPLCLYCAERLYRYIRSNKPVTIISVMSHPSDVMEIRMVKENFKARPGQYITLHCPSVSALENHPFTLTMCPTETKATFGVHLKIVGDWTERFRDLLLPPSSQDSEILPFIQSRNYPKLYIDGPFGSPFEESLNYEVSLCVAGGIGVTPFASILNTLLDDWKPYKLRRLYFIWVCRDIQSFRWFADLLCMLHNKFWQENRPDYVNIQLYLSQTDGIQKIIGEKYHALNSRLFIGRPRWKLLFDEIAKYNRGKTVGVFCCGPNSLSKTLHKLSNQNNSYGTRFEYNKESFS
Streptavidin (Streptomyces avidinii), sequence (P22629 whole entry, looked up): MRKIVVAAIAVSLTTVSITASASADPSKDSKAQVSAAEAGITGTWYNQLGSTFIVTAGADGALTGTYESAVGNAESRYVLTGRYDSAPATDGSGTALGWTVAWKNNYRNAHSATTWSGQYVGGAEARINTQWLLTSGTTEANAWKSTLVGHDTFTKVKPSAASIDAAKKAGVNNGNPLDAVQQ
NADPH oxidase 2 (Homo sapiens), sequence (P04839 whole entry, looked up): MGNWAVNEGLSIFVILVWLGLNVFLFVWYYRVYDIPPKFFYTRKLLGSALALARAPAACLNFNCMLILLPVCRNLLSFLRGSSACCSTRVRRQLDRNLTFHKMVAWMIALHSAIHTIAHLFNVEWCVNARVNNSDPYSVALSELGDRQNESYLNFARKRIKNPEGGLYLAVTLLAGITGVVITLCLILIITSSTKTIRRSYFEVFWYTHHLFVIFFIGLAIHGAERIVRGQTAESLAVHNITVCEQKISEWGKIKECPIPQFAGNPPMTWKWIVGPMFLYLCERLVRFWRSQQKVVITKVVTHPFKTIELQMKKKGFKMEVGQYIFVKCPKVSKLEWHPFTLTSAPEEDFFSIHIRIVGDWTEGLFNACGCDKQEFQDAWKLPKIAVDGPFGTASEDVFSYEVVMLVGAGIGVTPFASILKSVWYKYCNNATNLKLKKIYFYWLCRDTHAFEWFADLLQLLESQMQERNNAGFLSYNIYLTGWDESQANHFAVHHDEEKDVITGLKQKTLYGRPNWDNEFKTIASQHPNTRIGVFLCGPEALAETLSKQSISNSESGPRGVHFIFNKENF

SMILES	composite z-score [1]	z-score [2]	z-score [3]	z-score [4]	z-score [5]	composite z-score [6]	composite z-score [7]	composite z-score [8]	composite z-score [9]	composite z-score [10]	z-score [11]	composite z-score [12]	z-score [13]	z-score [14]	z-score [15]	z-score [16]	z-score [17]	z-score [18]	z-score [19]	z-score [20]
O=C1C[C@@](C(=O)NCCN2CCOCC2)(c2ccc([N+](=O)[O-])cc2)[C@@H](c2ccc(CO)cc2I)N1CC12CC3CC(CC(C3)C1)C2	0.92	-5.9 (inactive)	1.22 (inactive)	-0.269 (inactive)	-0.435 (inactive)	0.489	0.134	0.97	0.578	2.14	-0.942 (inactive)	0.344	18.9 (active)	10.2 (active)	0.797 (inactive)	1.28 (inactive)	0.238	-8.18 (active)	-1.75 (inactive)	1.58
O=C(c1ccccc1)N1Cc2ccccc2C[C@@]2(COC(c3ccc(OCCCO)cc3)=N2)C1=O	0.406	-1.71 (inactive)	-0.0668 (inactive)	2.72 (inactive)	-0.152 (inactive)	0.298	0.167	0.655	0.787	1.33	-0.298 (inactive)	0.39	15.2 (active)	1.26 (inactive)	4.66 (inactive)	0.498 (inactive)	-0.107	0.137 (inactive)	-0.302 (inactive)	-0.983
COC(=O)C[C@H]1O[C@]2(C(=O)N(C)c3ccccc32)[C@@H](C)[C@@H]1[Si](C)(C)F	0.56	-1.18 (inactive)	-0.852 (inactive)	1.03 (inactive)	-0.383 (inactive)	0.454	0.0301	0.142	0.164	1.79	2.91 (inactive)	0.0982	-0.0899 (inactive)	-0.562 (inactive)	-0.338 (inactive)	-2.12 (inactive)	1.26	-0.771 (inactive)	0.555 (inactive)	1.45
C=CC[C@]1(C(=O)NCc2ccccc2)N=C(c2ccc(OCCCO)cc2)O[C@H]1c1ccccc1N=[N+]=[N-]	0.713	-3.2 (inactive)	-0.00841 (inactive)	1.49 (inactive)	-0.967 (inactive)	2.21	-0.0468	0.818	0.787	-0.231	0.0858 (inactive)	0.222	31.8 (active)	27.1 (active)	3.46 (inactive)	6.96 (inactive)	0.0617	-1.8 (inactive)	0.721 (inactive)	-0.0713
O=C1O[C@H](c2ccccc2)[C@H](c2ccccc2)N2[C@H]1[C@@H](C(=O)N1CCCCCCC1)[C@]1(C(=O)Nc3ccc(C#CC4=CCCCC4)cc31)[C@H]2c1ccc(OCCO)cc1	1.79	-5.63 (inactive)	-0.761 (inactive)	0.182 (inactive)	-0.617 (inactive)	3.17	2.23	1.5	1.88	1.59	2.72 (inactive)	2.88	10.2 (active)	0.658 (inactive)	1.08 (inactive)	-1.25 (inactive)	2.85	-0.708 (inactive)	0.14 (inactive)	-2.05
COC(=O)[C@@]1(Cc2ccc(OC)cc2)[C@H]2c3cc(C(=O)N(C)C)n(Cc4ccc(S(C)(=O)=O)cc4)c3C[C@H]2CN1C(=O)c1ccccc1	-0.0427	-2.9 (inactive)	-1.05 (inactive)	-1.14 (inactive)	-1.33 (inactive)	1.24	0.431	2.24	1.29	-0.599	-0.752 (inactive)	1.06	1.85 (inactive)	0.451 (inactive)	0.954 (inactive)	-0.336 (inactive)	4.44	1.04 (inactive)	1.74 (inactive)	-3.36
C=CCC(OC(C)=O)[C@@H]1[C@@H](N(Cc2cccc3ccccc23)C(=O)c2ccc(-c3ccccc3)cc2)c2cc(OCCCO)ccc2N1C(=O)c1ccc2ccccc2c1 (stereo not given in full)	-0.0128	0.107 (inactive)	-0.815 (inactive)	0.222 (inactive)	0.0667 (inactive)	0.486	0.0816	-0.219	-0.0217	0.711	-0.495 (inactive)	0.0153	0.135 (inactive)	0.396 (inactive)	-0.182 (inactive)	0.0644 (inactive)	0.174	-0.608 (inactive)	0.624 (inactive)	-0.535
COC(=O)C(CC#Cc1ccc2c(c1)[C@]1(C(=O)N2)[C@H](c2ccc(OCCO)cc2)N2[C@H](c3ccccc3)[C@H](c3ccccc3)OC(=O)[C@H]2[C@@H]1C(=O)N1CCc2cc(OC)c(OC)cc2C1)C(=O)OC	0.714	-0.6 (inactive)	0.188 (inactive)	-0.0688 (inactive)	2.19 (inactive)	1.52	0.542	0.668	0.623	1.91	-0.339 (inactive)	1.08	3.44 (inactive)	1.89 (inactive)	0.506 (inactive)	0.754 (inactive)	-0.214	1.13 (inactive)	0.632 (inactive)	1.96
